According to PubChem BioAssay (NCI):
About 83,000 compounds went through this panel and 20% of them were active in at least one assay; those are over-represented in the sample as a whole.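 Negative percent growth values reflect cell death: -40 means 40% of the cells present at the start died, and -100 means all died.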 Values without a mark were called inactive. The source made the active and inactive calls. The calls were made as follows: active = growth percent below 10; inactive = the rest.

tested on: HL-60(TB) leukemia; test: NCI-60 one-dose screen, 48 h (100 = growth as untreated, 0 = no growth, -100 = all killed); conditions: 10 µM unless noted

Structure (SMILES)	growth
C/C(=N\NC(=O)Nc1ccccc1)c1nnn(-c2ccc([N+](=O)[O-])cc2)c1C	98.9%
COC(=O)[C@@]1(C)CC[C@]2(C)CC[C@]3(C)C(=CC(=O)[C@@H]4[C@@]5(C)Cc6c(n(CC#CCN7CCN(C)CC7)c7ccccc67)C(C)(C)[C@@H]5CC[C@]43C)[C@@H]2C1	3.4% (active)
CCNC(=O)N1CCc2cc(OC)c(OCCc3ccc(OC)cc3)cc2C1c1ccc([N+](=O)[O-])cc1C (stereo unspecified)	14%
CC(=O)Nc1cccc(-n2cnc3cc(-c4ccc(O)cc4)ccc32)c1	6.68% (active)
C=CCn1c(SCC(=O)Nc2ccc(C(=O)/C=C/c3cc(OC)c(OC)c(OC)c3)cc2)nnc1-c1c[nH]c2ccccc12	-15.1% (active)
N#Cc1c(NC(=O)c2ccc(F)c(Cl)c2)sc2c1CCC(=O)C2	-14.5% (active)
CC1(C)CC[C@]2(C(=O)O)CC[C@]3(C)C(=CCC4[C@@]5(C)C[C@@H](O)[C@@H]6OC(c7cccc([N+](=O)[O-])c7)OC[C@@]6(C)C5CC[C@]43C)C2C1 (stereo partly specified)	42.5%
COc1ccc2c(c1)c(CC(=O)[Se]CC#N)c(C)n2C(=O)c1ccc(Cl)cc1	-14% (active)
Cc1cc(=O)n2nc(-c3cn(C)c4ccc(Cl)cc34)sc2n1	92.5%
CS(=O)(=O)Nc1cc(-c2ccc3ncc(C#N)c(NCc4cccc(F)c4)c3c2)cnc1Cl	4.11% (active)
CC1(C)CC[C@]23CC[C@]4(C)[C@H](CC[C@@H]5[C@@]6(C)CCCN(CO)C(C)(C)[C@@H]6CC[C@]54C)[C@H]2[C@H]1OC3	36.6%
